Bioassay records (PubChem BioAssay)
The entries come from a sample that favours hits as a whole.
L3MBTL1 inh-1 = blocks human L3MBTL1; 0.66% of 230,000 active; Potency, µM (top dose mostly 57.1 µM), without a hit: at the highest dose activity, negative = inhibition, actives largely listed as inhibitors; AlphaScreen L3MBTL1–H3K9me1 peptide binding; AID 485360; Q9Y468; further: potency means the concentration at half of the fitted maximal effect; on the % scale 0 is the no-effect control and ±100 the full control effect; nearly all actives have a fitted effect of over 60% in size
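Read-out is AlphaScreen signal from streptavidin donor and nickel chelate acceptor beads (10 ug/mL final each) bridging L3MBTL1 (50 nM) and biotinylated K9-monomethylated H3(1-15) peptide (75 nM), after 30 min compound exposure at room temperature.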
CtBP-E1A blk = blocks the CtBP interaction with E1A; AlphaScreen GST-E1A/His-CtBP binding, 1536-well; active compounds read low; activity change, % (test concentration not listed); 0.49% of 340,000 active; AID 651724; in the data active means activity change below about -65%; inconclusive means mostly about -30% to -63%; further: on the % scale 0 is the no-effect control and ±100 the full control effect
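Steps: dispense buffer (Tris pH 8.0, NaCl 300 mM, TCEP 1 mM, BSA, Tween 20); add 5X protein mix (GST-E1A, His-CtBP, 125 nM each); pin 23 nL compound; 2 h at 37 °C, dark; add 5X beads (50 ug/mL); 1 h; read.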
Six1-Eya2 blk = blocks human Six1 binding to Eya2; AlphaScreen GST-Six1/His-Eya2 binding, biochemical; active compounds read low; activity change, % (concentration not given with the values); 0.56% of 360,000 active; in the data active means activity change below about -65%; inconclusive means mostly about -30% to -63%; further: on the % scale 0 is the no-effect control and ±100 the full control effect
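Homogeneous AlphaScreen proximity assay pairing GST-Six1 with His-tagged Eya2 (added as 5X mix: 250 nM and 500 nM) in 50 mM Tris pH 8.0, 300 mM NaCl, 1 mM TCEP. Glutathione donor and nickel acceptor beads; 1 h, 37 °C, dark.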
KDM4E inh = blocks human JMJD2E demethylase activity; 1.6% of 230,000 active; JMJD2E catalytic domain, FDH-coupled NADH fluorescence (FDH is formaldehyde dehydrogenase); B2RXH2; Potency, µM (doses to about 57.1 µM), inactives show at the top dose activity change, negative = inhibition, usual class: inhibitors; active means well fitted inhibition curve with a large enough effect, not every such curve was filed as active; inconclusive means small, poorly fitted or top-dose-only effect, or another doubt; inactive means no such curve, though single readings can be large or run the other way;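 further: potency means the concentration at half of the fitted maximal effect; 0% = wells with enzyme and -100% = buffer wells without enzyme; nearly all actives have a fitted effect of over 50% in size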
Target sequence (B2RXH2 1-337 limits assumed): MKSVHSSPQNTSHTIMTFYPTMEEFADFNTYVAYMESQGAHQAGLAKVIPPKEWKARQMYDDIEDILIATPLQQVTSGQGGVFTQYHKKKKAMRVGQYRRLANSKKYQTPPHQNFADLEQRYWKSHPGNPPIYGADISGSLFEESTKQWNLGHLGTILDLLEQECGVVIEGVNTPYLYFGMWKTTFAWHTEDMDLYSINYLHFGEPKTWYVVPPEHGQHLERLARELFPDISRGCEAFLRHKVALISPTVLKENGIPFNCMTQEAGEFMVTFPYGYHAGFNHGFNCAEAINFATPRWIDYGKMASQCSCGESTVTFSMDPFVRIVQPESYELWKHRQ
L3MBTL1 inh-2 = blocks human L3MBTL1 methyl-lysine binding | shares compounds with L3MBTL1 inh-1 | L3MBTL1 methyl-lysine binding inhibition, biochemical qHTS | Potency, µM, hits mostly inhibitors | 91% of 500 active | AID 540279; further: potency means the concentration at half of the fitted maximal effect; nearly all actives have a fitted effect of over 70% in size
L3MBTL1 ctr = counter-screen for L3MBTL1 inhibitors: AlphaScreen signal interference | shares compounds with L3MBTL1 inh-1 | AlphaScreen counterscreen, signal inhibition | Potency, µM (doses to about 57.1 µM), for the others: at the top dose activity change, negative = inhibition, most hits filed as inhibitors | 500 tested, under 10 active; further: potency means the concentration at half of the fitted maximal effect; 0% is about no effect
The depositor's hits bear a star; u = inconclusive; x = no result shown. Unless noted, the call rests on the fitted dose curve; in most records, active means well fitted curve in the direction sought with a large enough effect; inconclusive means small, poorly fitted or top-dose-only effect, or another doubt; inactive means no such curve, though single readings can be large; an effect the other way counts as inactive or inconclusive.

SMILES | L3MBTL1 inh-1 | CtBP-E1A blk | Six1-Eya2 blk | KDM4E inh | L3MBTL1 inh-2 | L3MBTL1 ctr
COc1cc(/C=C2\Oc3cc(O)ccc3C2=O)ccc1O | x | -2 | -4 | u | x | x
O=[N+]([O-])c1cc(F)c2cccnc2c1O | 13µM* | x | -88* | 87% | 6* | -60%
O=C(COC(=O)c1cc2c(s1)CCC2)Nc1ccc(F)cc1 | 14µM* | 6 | 0 | u | 5.3* | u
Cc1ccc2c(CC(=O)OCC(=O)N(CC(C)C)c3c(N)n(Cc4ccccc4)c(=O)[nH]c3=O)coc2c1 | 32µM* | 3 | 6 | x | 21* | 9%
CCOC(=O)[C@H]1[C@H]2COc3cc(OC)ccc3[C@@H]2N2C(=O)c3cc(F)ccc3NC(=O)[C@@]12C | -4% | 1 | -4 | x | x | x
O=C(Oc1c(CN2CCOCC2)cc(Cl)c2cccnc12)c1ccccc1F | 14µM* | -91* | -91* | 32µM* | 27* | 2%
CC1(C)CC(=O)c2c(oc3cc(O)c(O)cc23)C1 | x | 3 | -1 | 13µM* | x | x
Cc1ccc(N2NC(=O)/C(=C/c3ccc(-c4ccc(Cl)c(C(=O)O)c4)o3)C2=O)cc1 | 28µM* | 0 | -10 | -1% | 11* | -2%
Cc1cc(-c2nc3c4c5c(sc4[nH]c(=O)n3n2)CCC5)c(C)o1 | 8.9µM* | -1 | -17 | 4% | 9.5* | -1%
CC(=O)NCCc1ccc(O)c(O)c1 | x | x | x | 18µM* | x | x
COCCn1c(C)cc(C(=O)COC(=O)c2cc3c(s2)CCC3)c1C | 10µM* | -16 | -23 | u | 6.7* | u
Cc1ccc(C(=O)N2CCCCC2)cc1NC1=C(Cl)C(=O)N(Cc2ccccc2)C1=O | -11% | x | -5 | x | x | x
O=C(OC1CCCCC1)c1ccc2c(c1)C1C=CCC1C(C(=O)O)N2 (stereo not drawn) | 3.2µM* | x | x | -21% | x | x
COc1cccc(O)c1O | x | x | x | 7.9µM* | x | x
Cc1cc(-c2n[nH]c(=S)n2/N=C/c2ccc(Cl)c([N+](=O)[O-])c2)n[nH]1 | -2% | -3 | -14 | u | x | x
COc1cccc(/C=N/NC(=S)NC2CC3CC2C2C=CCC32)c1O (stereo not drawn) | 1% | -9 | -5 | -6% | x | x
CC(C)(C)OC(=O)NCCC(=O)N/N=C/c1ccc2ncccc2c1 | x | -20 | u | -1% | x | x
c1ccc(-c2csc(Nc3ccccn3)n2)cc1 | -6% | -14 | -3 | x | x | x
COC(=O)c1ccccc1NC(=O)CCS(=O)(=O)c1ccc(Br)cc1 | 8.9µM* | x | -18 | u | 2.7* | 4%
Cc1cc2c(c(=O)o1)C(c1ccc([N+](=O)[O-])o1)C(C#N)=C(N)O2 (stereo not drawn) | 32µM* | 4 | -11 | u | u | 9%
CC(=O)Nc1ccc2nc3c(=O)n(C)c(=O)n(C)c3nc2c1 | 25µM* | -22 | u | u | 24* | 5%
Nc1ccccc1N=c1ssnc1Cl | x | -17 | -12 | u | x | x
O[C@@H]1[C@@H](O)C=C2CCN3Cc4cc5c(cc4[C@H]1C23)OCO5 (stereo partly drawn) | 3% | -4 | -2 | x | x | x
NC(Cc1ccccc1)c1csc(Nc2ccc(C(=O)NCCO)cc2)n1 (stereo not drawn) | x | -9 | -16 | x | x | x
CCCCC1(C)OC(=O)C(=Cc2ccc(-c3ccc(Cl)c(C(=O)O)c3)o2)C(=O)O1 (stereo not drawn) | 7.9µM* | 2 | -8 | u | 13* | 1%
c1ccc(-c2cnc(-c3ccccn3)nn2)cc1 | x | -86* | -91* | x | x | x
O=c1c2ccccc2nc(-c2ccco2)n1/N=C/c1ccccc1O | 6% | -11 | u | 2% | x | x
CC(=O)c1cccc(Nc2nc(-c3sc(N)nc3C)cs2)c1 | -1% | -77* | u | x | x | x
O=S(=O)(Nc1cc(Sc2cccc3cccnc23)c(O)c2ccccc12)c1ccc(F)cc1 | 28µM* | -92* | -94* | 28µM* | 21* | -16%
CC1=C(C(=O)N(C)C)CC(CC(=O)NCC2CCCCC2)C(=O)N1Cc1ccc(F)cc1 (stereo not drawn) | x | 4 | 8 | x | x | x
